# Laboratory results published in PubChem BioAssay (NCI).
# Several values for one entry are separate records, joined by “and”; a condition that tells them apart may be missing. Equal values may be shown once. About 79,000 compounds went through this panel and 15% of them were active in at least one assay; those are over-represented in the sample as a whole. Unmarked numbers belong to inactive results. Activity calls are given as the source filed them. Rule as the data show it: active = growth inhibition above about 70%; inactive = the rest.
# Legend:
# [1] = NCI Yeast Anticancer Drug Screen. Data for the rad50 strain (AID 155);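 also: 0% = growth of vehicle-only cultures of the same strain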; conditions: S. cerevisiae rad50 strain growth inhibition, active compounds read high
# In short: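 Compounds were tested on a yeast strain with an engineered DNA damage repair alteration; the reported value is growth inhibition normalised to vehicle treatment.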
# [2] = NCI Yeast Anticancer Drug Screen. Data for the mec2-1 strain (AID 157); conditions: S. cerevisiae mec2-1 strain, active compounds read high
# In short: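 Mutant yeast (mec2-1) grown with compound; growth inhibition relative to vehicle control reported.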
# [3] = NCI Yeast Anticancer Drug Screen. Data for the sgs1 mgt1 strain (AID 161);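 also: 0% = growth of cultures given vehicle only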; conditions: S. cerevisiae sgs1 mgt1 strain, active compounds read high
# In short: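 This yeast growth screen uses a strain with defined DNA-repair lesions; compound-treated growth is compared with vehicle-treated growth.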
# [4] = NCI Yeast Anticancer Drug Screen. Data for the cln2 rad14 strain (AID 165);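 also: 0% = growth equal to vehicle treated cultures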; conditions: S. cerevisiae cln2 rad14 strain, active compounds read high
# In short: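 Readout is yeast growth inhibition versus vehicle-treated controls, using a strain with cln2 and rad14 alterations exposed to compound.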
# [5] = NCI Yeast Anticancer Drug Screen. Data for the bub3 strain (AID 167); conditions: S. cerevisiae bub3 mutant strain, active compounds read high
# In short: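 Growth of a checkpoint-deficient yeast mutant is measured after compound exposure. Values represent inhibition relative to vehicle.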
# [6] = NCI Yeast Anticancer Drug Screen. Data for the mlh1 rad18 strain (AID 175); conditions: S. cerevisiae mlh1 rad18 strain growth inhibition, active compounds read high
# In short: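 Genetically defined yeast (DNA repair-deficient) exposed to compounds; growth inhibition determined relative to vehicle.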
# [7] = at 5.0 µM (retest, dose inferred, filed as 0.5)
# [8] = at 50.0 µM (retest, dose inferred, filed as 5.0)
SMILES,"growth inhibition [1, 7]","growth inhibition [1, 8]",growth inhibition ([1]; at 50.0 µM),"growth inhibition [2, 7]","growth inhibition [2, 8]",growth inhibition ([2]; at 50.0 µM),"growth inhibition [3, 7]","growth inhibition [3, 8]",growth inhibition ([3]; at 50.0 µM),"growth inhibition [4, 7]","growth inhibition [4, 8]",growth inhibition ([4]; at 50.0 µM),"growth inhibition [5, 7]","growth inhibition [5, 8]",growth inhibition ([5]; at 50.0 µM),"growth inhibition [6, 7]","growth inhibition [6, 8]",growth inhibition ([6]; at 50.0 µM)
c1ccc2c[n+](CCCCCCCCCC[n+]3ccc4ccccc4c3)ccc2c1,67%,95% (active),89.2% (active),70% (active),98% (active),91.2% (active),79% (active),98% (active),90.5% (active),68%,98% (active),83.7% (active),88% (active),99% (active),91.3% (active),72% (active),94% (active),88.1% (active)
O=[N+]([O-])c1ccc(O)c(CCl)c1,6%,41%,16.5%,-1%,22%,1.6%,0%,36%,20.9%,0%,5%,-4.15%,3%,18%,8.65%,4%,59%,76.2% (active)
Cn1cnc(C(=N)[Se])c1N,63%,94% (active),83.4% (active),30%,91% (active),71% (active),27%,53%,30.8%,2%,15%,-24.8%,51%,94% (active),91.4% (active),78% (active),94% (active),67.7%
C[C@H](N)C(=O)N[C@@H]1[C@H]2C(=C(O)C[C@@H](O)[C@@H]2O)C(=O)O[C@]1(C)C(Cl)Cl,18%,22%,17.1%,7%,26%,13.1%,12%,25%,6.6%,18%,53%,44.9%,7%,26%,30.9%,6%,25%,27.4%
O=S(=O)(O)O.[Pt].c1ccc([PH+](c2ccccc2)c2ccccc2)cc1.c1ccc([PH+](c2ccccc2)c2ccccc2)cc1.c1ccc([PH+](c2ccccc2)c2ccccc2)cc1,23%,95% (active),93.8% (active),13%,94% (active),98.1% (active),9%,94% (active),94.3% (active),8%,97% (active),97.8% (active),-7%,92% (active),96.7% (active),39%,95% (active),95.2% (active)
CCCCCOC(=O)CCl,8%,69%,54.7%,1%,16%,1.75%,4%,40%,32.2%,1%,8%,16.5%,0%,-5%,-27.6%,11%,32%,19.4%
CC1(C)CCC(C)(C)c2cc(Cl)c(O)cc21,4%,1%,97.8% (active),4%,2%,99.2% (active),4%,2%,52.5%,5%,4%,96.6% (active),3%,9%,98.8% (active),-1%,-4%,97.2% (active)
C1CC[CH]([Sn]([CH]2CCCCC2)[CH]2CCCCC2)CC1.C1CC[CH]([Sn]([CH]2CCCCC2)[CH]2CCCCC2)CC1,2%,34%,31.5%,0%,34%,63.3%,4%,17%,75.7% (active),3%,-9%,-30.2%,3%,-2%,9.5%,0%,4%,87.9% (active)
Cc1ccccc1C(=O)CN,-3%,-2%,16.4%,0%,-3%,-6%,-1%,0%,-4.2%,-5%,-3%,81.3% (active),-2%,-9%,-13.1%,-1%,-3%,12.9%
CCCCCCCCCCCCCC(=O)O,-7%,18%,4.15% and 34.9%,11%,63%,7.2% and -10.9%,11%,88% (active),15.4% and 27.3%,1%,20%,66.5% and 24.1%,-7%,29%,57.7% and 11.7%,5%,87% (active),-6.2% and 13.4%
COc1cc(C=Nc2ccc(-c3csc(COc4ccccc4)n3)cc2)ccc1N(CCCl)CCCl,12%,88% (active),89.7% (active),11%,92% (active),88.1% (active),8%,93% (active),86.2% (active),2%,85% (active),84.2% (active),17%,88% (active),86% (active),77% (active),92% (active),90.6% (active)
CC(C)(C)CC(C)(C)c1ccc(O)cc1,-11%,99% (active),99.7% (active),-12%,99% (active),99.7% (active),-6%,98% (active),99.8% (active),-7%,99% (active),99.5% (active),-22%,98% (active),98.5% (active),-9%,99% (active),99.6% (active)
CC1(C)OCC(COC(=O)C=[N+]=[N-])O1 (centres undefined),0%,-10%,2.75%,0%,-7%,0.75%,11%,-4%,-7.5%,-3%,-14%,-6.95%,2%,-3%,-2.25%,-2%,-14%,42.5%
CC1=C[n+]2cc(C)ccc2Sc2c1ccc1ccccc21,-2%,24%,64.3%,11%,50%,74.7% (active),-20%,10%,80.5% (active),-2%,4%,28.8%,0%,29%,66.9%,-1%,30%,79.5% (active)
C=CCOc1cc2c(ccc1=O)-c1c(cc(OC)c(OC)c1OC)CCC2NC(C)=O (centres undefined),-3%,3%,96.1% (active),3%,80% (active),87.6% (active),-18%,45%,93.9% (active),-5%,-11%,96.3% (active),-5%,66%,96.8% (active),-5%,78% (active),95.5% (active)
CC(=O)O.[Au].c1ccc([PH+](c2ccccc2)c2ccccc2)cc1,99% (active),98% (active),98.2% (active),98% (active),98% (active),98.2% (active),99% (active),55%,98% (active),99% (active),96% (active),98% (active),100% (active),98% (active),98.2% (active),99% (active),97% (active),97.6% (active)
COC1OC(COC(C)=O)C(OC(C)=O)C(OC(C)=O)[C]1(OC(C)=O)[Hg][O]C(C)=O (centres undefined),99% (active),99% (active),99.3% (active),100% (active),100% (active),98.5% (active),99% (active),99% (active),99.7% (active),99% (active),98% (active),99.4% (active),99% (active),99% (active),97.8% (active),99% (active),99% (active),99.7% (active)
CC12CCC(O)CC1CCC1C2CCC2(C)C(C(=O)CC(O)C(F)(F)F)CCC12 (centres undefined),4%,62%,84.5% (active),8%,43%,65.8%,-9%,62%,67.5%,-7%,66%,71.2% (active),-15%,57%,84% (active),0%,63%,85.7% (active)
